# Inconclusive results are not listed. Active and inactive are the calls of the source. The calls were made as follows, unless noted: active = hit-call score of the fitted dose curve at least 0.9, where 1 is the maximum; inconclusive = response in the unintended direction; inactive = score below 0.9.
# How the values were obtained:
# [1] = target: human CYP2D6, CYP2D6 (gene 1565) (UniProt P10635); experiment: NVS_ADME_hCYP2D6: NovaScreen (NVS) CYP450-related Enzyme Activity (ADME) Assay for human CYP2D6 (AID 2283107)
# Summary of the method: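 Insect-cell recombinant enzyme + fluorogenic substrate, cell-free; 1 h incubation; fluorescence intensity readout. Acetonitrile = neg. ctrl/baseline. Single-point 10 uM, duplicate; follow-up concentration series.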
# [2] = target: human Esterase Plasma (ES), BCHE (gene 590) (UniProt P06276); experiment: NVS_ENZ_hES: NovaScreen (NVS) Enzymatic Assay for human Esterase Plasma (ES) (AID 2283157)
# Sequence of human Esterase Plasma (ES), BCHE (gene 590) (P06276 whole entry, looked up): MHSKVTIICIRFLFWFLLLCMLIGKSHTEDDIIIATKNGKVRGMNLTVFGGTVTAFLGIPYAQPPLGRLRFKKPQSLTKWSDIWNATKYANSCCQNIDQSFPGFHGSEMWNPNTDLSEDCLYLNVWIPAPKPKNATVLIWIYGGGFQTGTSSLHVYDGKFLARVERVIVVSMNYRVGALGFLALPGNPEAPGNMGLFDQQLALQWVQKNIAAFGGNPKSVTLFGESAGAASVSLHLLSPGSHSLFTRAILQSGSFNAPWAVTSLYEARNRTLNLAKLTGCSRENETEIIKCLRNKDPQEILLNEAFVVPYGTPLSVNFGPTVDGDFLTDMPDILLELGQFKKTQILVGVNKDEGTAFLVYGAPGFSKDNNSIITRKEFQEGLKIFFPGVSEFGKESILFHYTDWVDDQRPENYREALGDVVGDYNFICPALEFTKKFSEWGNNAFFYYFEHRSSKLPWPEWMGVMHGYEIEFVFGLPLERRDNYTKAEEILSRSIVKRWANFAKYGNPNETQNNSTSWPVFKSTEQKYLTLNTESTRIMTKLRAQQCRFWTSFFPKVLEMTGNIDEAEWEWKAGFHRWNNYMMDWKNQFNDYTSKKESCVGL
# Summary of the method: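 Esterase from human plasma, cell-free, colorimetric absorbance read 0.25 h after dosing. Screened at 25 uM in duplicate, with threshold-passing chemicals run in concentration-response up to 50 uM; loss of signal fitted versus DMSO.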
# [3] = target: Muscarinic acetylcholine receptor M2 (Homo sapiens) (UniProt P08172); experiment: NVS_GPCR_hM2: NovaScreen (NVS) G Protein-Coupled Receptor Assay for human Muscarinic, M2 Receptor (AID 2283273)
# Sequence of Muscarinic acetylcholine receptor M2 (Homo sapiens) (P08172 whole entry, looked up): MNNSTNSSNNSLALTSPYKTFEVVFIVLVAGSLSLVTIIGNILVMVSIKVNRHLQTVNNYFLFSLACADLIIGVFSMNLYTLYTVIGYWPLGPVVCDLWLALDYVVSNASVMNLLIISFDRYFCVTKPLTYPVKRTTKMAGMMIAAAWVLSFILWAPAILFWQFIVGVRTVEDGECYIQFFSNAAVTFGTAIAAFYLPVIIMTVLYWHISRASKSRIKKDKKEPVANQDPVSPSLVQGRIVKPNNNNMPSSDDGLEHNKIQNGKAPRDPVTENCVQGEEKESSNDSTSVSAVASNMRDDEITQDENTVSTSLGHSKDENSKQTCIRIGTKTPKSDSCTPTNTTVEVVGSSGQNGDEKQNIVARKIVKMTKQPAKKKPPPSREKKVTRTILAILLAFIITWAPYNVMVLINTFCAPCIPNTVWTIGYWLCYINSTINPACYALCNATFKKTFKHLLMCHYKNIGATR
# Summary of the method: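 Radioligand displacement on human M2 receptor membranes from CHO cells, 1 h incubation, filtration with scintillation counting. Primary screen in duplicate at 25 uM; actives retested in concentration series; loss of signal fitted versus DMSO.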
# [4] = target: human Neurokinin, NK2 Receptor, TACR2 (gene 6865) (UniProt P21452); experiment: NVS_GPCR_hNK2: NovaScreen (NVS) G Protein-Coupled Receptor Assay for human Neurokinin, NK2 Receptor (AID 2283278);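 also: actives reduce bound radioligand signal relative to DMSO baseline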
# Sequence of human Neurokinin, NK2 Receptor, TACR2 (gene 6865) (P21452 whole entry, looked up): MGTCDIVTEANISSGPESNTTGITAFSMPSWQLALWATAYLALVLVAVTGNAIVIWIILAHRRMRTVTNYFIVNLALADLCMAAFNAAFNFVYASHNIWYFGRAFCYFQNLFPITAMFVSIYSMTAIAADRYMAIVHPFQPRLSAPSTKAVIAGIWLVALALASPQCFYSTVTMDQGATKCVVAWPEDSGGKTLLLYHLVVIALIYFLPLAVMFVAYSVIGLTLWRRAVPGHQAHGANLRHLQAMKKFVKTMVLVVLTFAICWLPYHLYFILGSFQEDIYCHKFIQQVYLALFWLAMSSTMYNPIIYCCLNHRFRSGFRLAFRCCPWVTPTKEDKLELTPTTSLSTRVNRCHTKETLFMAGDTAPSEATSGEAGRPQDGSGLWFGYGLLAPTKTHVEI
# Summary of the method: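 CHO-derived membrane protein, radioligand displacement, filter scintillation read at 4 h post-dose. Single-point 25 uM in duplicate, then concentration series for actives; DMSO as negative control.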
# [5] = target: human Opioid Receptor Mu (Opiate Mu), OPRM1 (gene 4988) (UniProt P35372); experiment: NVS_GPCR_hOpiate_mu: NovaScreen (NVS) G Protein-Coupled Receptor Assay for human Opioid Receptor Mu (Opiate Mu) (AID 2283290);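 also: hits lower bound tracer signal versus DMSO meaning displacement of the ligand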
# Sequence of human Opioid Receptor Mu (Opiate Mu), OPRM1 (gene 4988) (P35372 whole entry, looked up): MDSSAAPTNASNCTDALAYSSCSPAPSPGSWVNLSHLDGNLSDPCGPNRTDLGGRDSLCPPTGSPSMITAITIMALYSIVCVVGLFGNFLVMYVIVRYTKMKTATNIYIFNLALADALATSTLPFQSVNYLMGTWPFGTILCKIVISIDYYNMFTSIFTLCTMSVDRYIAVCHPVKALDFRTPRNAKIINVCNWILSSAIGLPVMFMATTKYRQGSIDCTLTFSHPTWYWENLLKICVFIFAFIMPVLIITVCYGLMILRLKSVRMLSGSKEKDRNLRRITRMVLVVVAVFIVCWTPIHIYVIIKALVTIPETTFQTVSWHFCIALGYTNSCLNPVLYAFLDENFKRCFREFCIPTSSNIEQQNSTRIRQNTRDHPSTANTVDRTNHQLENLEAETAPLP
# Summary of the method: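 Cell-free radioligand binding to membranes from CHO cells expressing the receptor; bound tracer measured by filter-based scintillation counting 2.5 hours after dosing. Loss of signal versus DMSO baseline reflects displacement; primary screen at 25 uM in duplicate, actives followed up in concentration series.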
# [6] = target: rat Adrenergic Receptor, Alpha 2 (Adra2), Non-selective Binding, Adra2a (gene 25083) (UniProt P22909); experiment: NVS_GPCR_rAdra2_NonSelective: NovaScreen (NVS) G Protein-Coupled Receptor Assay for rat Adrenergic Receptor, Alpha 2 (Adra2), Non-selective Binding (AID 2283299)
# Summary of the method: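 Rat cortical membranes, radioligand competitive displacement read by filter-based scintillation counting 1.25 hours after dosing. Primary screen in duplicate at 25 uM; actives followed up in concentration series.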
# [7] = target: Sodium channel protein type 1 subunit alpha (Rattus norvegicus) (UniProt P04774); experiment: NVS_IC_rNaCh_site2: NovaScreen (NVS) Ion Channel Assay for rat Sodium Channel, Site 2 (NaCh) (AID 2283322);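 also: hit means loss of radioligand binding signal relative to DMSO so AC50 marks displacement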
# Summary of the method: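 Membranes: rat forebrain. Format: competitive radioligand displacement, filter separation, scintillation readout, 1 h exposure. Primary screen in duplicate at 25 uM; actives retested in concentration series.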
# [8] = NVS_IC_rCaBTZCHL: NovaScreen (NVS) Ion Channel Assay for Calcium Channel, Type L, Benzothiazepine Site (CaBTZCHL) (AID 2283337)
# Summary of the method: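 Scintillation counting of filter-bound radioligand gave the read-out, with reduced binding versus DMSO scored as activity. Membranes came from rat cortex and were read 1.5 h after compound addition. Chemicals were screened first in duplicate at 25 uM.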
# [9] = target: chimpanzee Androgen Receptor (AR), AR (gene 747460) (UniProt O97775); experiment: NVS_NR_cAR: NovaScreen (NVS) Nuclear Receptor Binding Assay for chimpanzee Androgen Receptor (AR) (AID 2283346);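 also: radioligand displacement from AR measured by scintillation counting in a cell-free assay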
# Sequence of chimpanzee Androgen Receptor (AR), AR (gene 747460) (O97775 whole entry, looked up): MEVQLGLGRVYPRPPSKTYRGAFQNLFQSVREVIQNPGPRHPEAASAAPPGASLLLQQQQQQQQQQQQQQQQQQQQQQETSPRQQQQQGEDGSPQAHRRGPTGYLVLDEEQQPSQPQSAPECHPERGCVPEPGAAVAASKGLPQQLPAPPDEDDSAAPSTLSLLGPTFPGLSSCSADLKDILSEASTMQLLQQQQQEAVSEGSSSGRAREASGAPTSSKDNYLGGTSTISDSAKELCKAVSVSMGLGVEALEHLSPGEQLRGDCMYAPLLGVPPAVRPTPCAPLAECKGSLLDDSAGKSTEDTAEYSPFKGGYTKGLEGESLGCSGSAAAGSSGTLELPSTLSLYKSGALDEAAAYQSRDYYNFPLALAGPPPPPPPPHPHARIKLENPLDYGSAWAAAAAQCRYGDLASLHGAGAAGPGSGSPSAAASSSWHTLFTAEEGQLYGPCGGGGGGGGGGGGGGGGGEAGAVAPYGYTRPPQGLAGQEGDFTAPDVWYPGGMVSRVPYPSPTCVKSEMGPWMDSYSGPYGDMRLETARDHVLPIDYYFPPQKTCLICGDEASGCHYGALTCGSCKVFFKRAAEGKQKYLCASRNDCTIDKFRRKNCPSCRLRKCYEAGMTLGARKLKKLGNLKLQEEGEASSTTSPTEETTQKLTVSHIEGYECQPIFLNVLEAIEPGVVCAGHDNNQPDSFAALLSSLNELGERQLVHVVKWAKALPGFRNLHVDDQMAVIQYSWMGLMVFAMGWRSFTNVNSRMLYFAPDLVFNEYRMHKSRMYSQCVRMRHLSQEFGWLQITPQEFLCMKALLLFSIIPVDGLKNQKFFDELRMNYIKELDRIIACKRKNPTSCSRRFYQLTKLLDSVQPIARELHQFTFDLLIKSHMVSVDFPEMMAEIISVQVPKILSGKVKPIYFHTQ
# Summary of the method: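 Radioligand binding to chimpanzee AR expressed in Sf9/Sf21 cells, cell-free, measured 72 h after dosing by lysate-based scintillation counting. Loss of signal vs DMSO; initial duplicate screen at 25 uM, actives retested in concentration series.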
# [10] = target: guinea pig Sigma Receptor, Non-selective Binding, SIGMAR1 (gene 100135589) (UniProt Q60492); experiment: NVS_OR_gSIGMA_NonSelective: NovaScreen (NVS) Nuclear Receptor Binding Assay for guinea pig Sigma Receptor, Non-selective Binding (AID 2283367)
# Sequence of guinea pig Sigma Receptor, Non-selective Binding, SIGMAR1 (gene 100135589) (Q60492 whole entry, looked up): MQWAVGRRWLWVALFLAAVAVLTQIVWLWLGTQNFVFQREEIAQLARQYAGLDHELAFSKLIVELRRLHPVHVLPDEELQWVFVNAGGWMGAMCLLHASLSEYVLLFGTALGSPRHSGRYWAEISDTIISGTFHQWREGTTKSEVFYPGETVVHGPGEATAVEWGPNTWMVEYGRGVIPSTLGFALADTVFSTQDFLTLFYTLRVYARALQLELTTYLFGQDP
# Summary of the method: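 Radioligand displacement on guinea pig brain membranes, read by filter-based scintillation counting 1 h after dosing. Loss of signal versus DMSO; initial duplicate single-point screen at 25 uM, actives followed in concentration series.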
# [11] = target: rat Serotonin Transporter (SERT), Slc6a4 (gene 25553) (UniProt P31652); experiment: NVS_TR_rSERT: NovaScreen (NVS) Transporter Assay for rat Serotonin Transporter (SERT) (AID 2283375)
# Sequence of rat Serotonin Transporter (SERT), Slc6a4 (gene 25553) (P31652 whole entry, looked up): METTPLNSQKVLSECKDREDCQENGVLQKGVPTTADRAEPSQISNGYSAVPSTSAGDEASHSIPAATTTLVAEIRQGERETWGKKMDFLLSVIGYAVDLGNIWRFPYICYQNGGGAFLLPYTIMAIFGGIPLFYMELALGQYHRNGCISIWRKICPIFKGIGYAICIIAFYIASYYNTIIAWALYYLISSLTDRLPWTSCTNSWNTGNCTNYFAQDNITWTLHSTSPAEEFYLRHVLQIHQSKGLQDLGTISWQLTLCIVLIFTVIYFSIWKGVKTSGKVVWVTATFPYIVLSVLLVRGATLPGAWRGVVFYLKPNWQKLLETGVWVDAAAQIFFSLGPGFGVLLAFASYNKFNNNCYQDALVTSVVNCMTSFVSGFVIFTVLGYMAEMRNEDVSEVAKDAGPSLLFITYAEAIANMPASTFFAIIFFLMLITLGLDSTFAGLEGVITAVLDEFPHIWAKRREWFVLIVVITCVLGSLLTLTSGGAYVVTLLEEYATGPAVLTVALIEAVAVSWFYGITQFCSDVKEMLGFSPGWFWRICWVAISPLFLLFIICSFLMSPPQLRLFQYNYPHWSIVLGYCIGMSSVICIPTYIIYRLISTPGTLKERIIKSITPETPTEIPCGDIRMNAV
# Summary of the method: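 Filtration-based radiodetection quantified loss of specific radioligand binding in rat forebrain membranes after 1 hour of chemical exposure, relative to DMSO. Chemicals were first tested in duplicate at 25 uM.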
# [12] = target: sheep Cyclooxygenase-1 (Cox1), PTGS1 (gene 443551) (UniProt P05979); experiment: NVS_ENZ_oCOX1: NovaScreen (NVS) Enzymatic Assay for sheep Cyclooxygenase-1 (Cox1) (AID 2283239);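 also: actives reduce cyclooxygenase activity so potencies are for inhibitors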
# Summary of the method: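 Absorbance read-out of cyclooxygenase activity in a cell-free preparation from sheep seminal vesicles, taken 0.66 hour after dosing. Initial testing was in duplicate at 25 uM, and confirmatory testing was run in concentration series.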
# [13] = target: rat Thyrotropin Releasing Hormone Receptor (TRH), Trhr (gene 25570) (UniProt Q01717); experiment: NVS_GPCR_rTRH: NovaScreen (NVS) G Protein-Coupled Receptor Assay for rat Thyrotropin Releasing Hormone Receptor (TRH) (AID 2283329);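 also: hit means lower bound tracer signal versus DMSO baseline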
# Sequence of rat Thyrotropin Releasing Hormone Receptor (TRH), Trhr (gene 25570) (Q01717 whole entry, looked up): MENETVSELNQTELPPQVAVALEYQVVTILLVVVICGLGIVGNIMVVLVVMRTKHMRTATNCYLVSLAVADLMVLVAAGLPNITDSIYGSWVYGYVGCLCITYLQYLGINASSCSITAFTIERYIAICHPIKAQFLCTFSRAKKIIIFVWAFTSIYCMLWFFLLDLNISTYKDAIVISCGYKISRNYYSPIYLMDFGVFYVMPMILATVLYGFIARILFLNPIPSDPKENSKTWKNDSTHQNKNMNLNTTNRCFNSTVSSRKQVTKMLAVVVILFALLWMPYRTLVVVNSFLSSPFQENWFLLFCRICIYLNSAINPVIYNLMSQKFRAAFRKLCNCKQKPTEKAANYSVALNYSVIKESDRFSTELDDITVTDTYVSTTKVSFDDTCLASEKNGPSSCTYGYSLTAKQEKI
# Summary of the method: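 Cell-free radioligand binding on rat forebrain membranes; bound tracer measured by filter-based scintillation counting 4 hours after dosing. Loss of signal versus DMSO baseline indicates displacement; primary screen at 25 uM in duplicate, actives then run in concentration series.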
# [14] = target: human Peroxisome Proliferator-activated Receptor alpha (PPARa), PPARA (gene 5465) (UniProt Q07869); experiment: NVS_NR_hPPARa: NovaScreen (NVS) Nuclear Receptor Binding Assay for human Peroxisome Proliferator-activated Receptor alpha (PPARa) (AID 2283359);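 also: activity means loss of TR-FRET signal versus DMSO baseline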
# Sequence of human Peroxisome Proliferator-activated Receptor alpha (PPARa), PPARA (gene 5465) (Q07869 whole entry, looked up): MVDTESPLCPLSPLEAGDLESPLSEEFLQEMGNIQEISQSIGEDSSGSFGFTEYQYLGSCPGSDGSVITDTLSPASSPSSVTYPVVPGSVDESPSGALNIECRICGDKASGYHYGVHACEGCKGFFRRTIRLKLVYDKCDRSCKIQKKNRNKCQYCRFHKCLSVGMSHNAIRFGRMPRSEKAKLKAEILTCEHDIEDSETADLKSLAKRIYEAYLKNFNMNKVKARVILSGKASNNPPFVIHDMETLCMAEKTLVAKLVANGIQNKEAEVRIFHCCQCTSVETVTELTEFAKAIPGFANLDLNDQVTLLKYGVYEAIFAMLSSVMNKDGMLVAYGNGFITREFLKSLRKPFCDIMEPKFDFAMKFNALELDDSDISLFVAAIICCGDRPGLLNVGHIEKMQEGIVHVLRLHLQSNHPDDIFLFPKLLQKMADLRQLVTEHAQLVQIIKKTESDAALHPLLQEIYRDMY
# Summary of the method: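 Cell-free TR-FRET binding assay with extracted PPARα protein, read 1 h after dosing. Primary screen in duplicate at 25 uM, with actives retested in concentration series. Loss of signal versus DMSO.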
# [15] = target: Bile acid receptor (Homo sapiens) (UniProt Q96RI1); experiment: OT_FXR_FXRSRC1_0480: Odyssey Thera (OT) 8-hour HEK293T Protein-Complementation Assay for Farnesoid X receptor/SRC-1 Co-activator (AID 2283383)
# Sequence of Bile acid receptor (Homo sapiens) (Q96RI1 whole entry, looked up, the tested form may be a part): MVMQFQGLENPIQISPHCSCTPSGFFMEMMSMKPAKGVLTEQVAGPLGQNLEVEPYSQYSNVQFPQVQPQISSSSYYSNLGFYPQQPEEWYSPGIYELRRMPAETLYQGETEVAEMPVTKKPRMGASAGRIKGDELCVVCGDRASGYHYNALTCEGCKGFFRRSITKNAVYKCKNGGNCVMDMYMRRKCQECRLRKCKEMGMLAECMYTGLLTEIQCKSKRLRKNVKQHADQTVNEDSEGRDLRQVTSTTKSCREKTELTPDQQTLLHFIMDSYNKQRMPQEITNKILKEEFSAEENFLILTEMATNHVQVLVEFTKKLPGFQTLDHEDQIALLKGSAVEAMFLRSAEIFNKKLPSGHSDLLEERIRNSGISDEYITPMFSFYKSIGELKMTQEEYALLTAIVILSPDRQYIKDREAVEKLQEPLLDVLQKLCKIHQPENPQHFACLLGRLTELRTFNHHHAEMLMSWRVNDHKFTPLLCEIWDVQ
# Summary of the method: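 Human kidney HEK293T cells carried FXR/SRC-1 fragment-complementation constructs. Compounds were added and incubated 8 h. Reporter reassembly upon receptor–co-activator interaction was then quantified by fluorescence, with curves fitted in the positive direction relative to DMSO.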
# [16] = CPHEA_Stoker_NIS_Cytotoxicity: Cytotoxicity Assessment for CPHEA's Radioactive Iodide Uptake (RAIU) Assay for Sodium/Iodide Symporter (NIS) Inhibition, Stoker and Laws Labs (AID 2283897)
# Summary of the method: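 hNIS-HEK293T-EPA human kidney cells were exposed for 2 hours at room temperature to test chemicals (0.001–100uM, 0.5% final DMSO) in HEPES-buffered HBSS, pH 7.4. Viability was read as ATP content by luciferase bioluminescence, loss of signal versus DMSO.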
# [17] = CCTE_Deisenroth_5AR_NBTE_donor: CCTE's 5alpha-reductase NanoBRET Target Engagement Assay […], Deisenroth Lab (AID 2284319; active = hit-call score of the fitted dose curve at least 0.9, where 1 is the maximum; inactive = score below 0.9); settings: actives raise or lower the signal
# Summary of the method: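 Donor NanoLuc luminescence at 460-20 nm is the read-out, serving artifact detection. Transiently expressed SRD5A2-NanoLuc in HEK293T; 5 h total chemical exposure, testosterone tracer added for the final 2 h; fitting bidirectional relative to DMSO baseline.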
# [18] = CCTE_Deisenroth_5AR_NBTE_acceptor: CCTE's 5alpha-reductase NanoBRET Target Engagement Assay - Autofluorescence Screen, Deisenroth Lab (AID 2284321; active = hit-call score of the fitted dose curve at least 0.9, where 1 is the maximum; inactive = score below 0.9;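 also: compound fluorescence in the acceptor channel under 460 nm excitation flags autofluorescence artifacts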); settings: actives raise or lower the signal
# Summary of the method: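 Acceptor fluorescence intensity was read as an artifact-detection endpoint. Test chemicals at an assumed nominal 100 uM were excited at 460 nm across three independent runs. Activity was fitted bidirectionally against DMSO.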
# SRD5A2 (gene 6716) = experiment: CCTE_Deisenroth_5AR_NBTE_ratio: CCTE's 5alpha-reductase NanoBRET Target Engagement Assay - Ratio, Deisenroth Lab (AID 2284322; active = hit-call score of the fitted dose curve at least 0.9, where 1 is the maximum; inactive = score below 0.9); settings: actives raise or lower the signal
# Summary of the method: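 HEK293T transiently expressing SRD5A2-NanoLuc; cells exposed to chemical (8-point, 10 nM - 29.9 uM) for 5 h total, testosterone tracer added for final 2 h. NanoBRET acceptor/donor ratio (650/460 nm), bidirectional fit vs DMSO.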
# [19] = TAMU_PeakParms_SingleDonor1434_Chronotropy: Texas A&M University (TAMU) 1.5-hr Human Induced Pluripotent Stem Cell (iPSC)-derived Cardiomyocytes Calcium (Ca+2) Flux Assay for Cardiotoxicity: Chronotropy (changes in peak frequency) (AID 2284217; active = hit-call score of the fitted dose curve at least 0.9, where 1 is the maximum; inactive = score below 0.9); settings: actives raise or lower the signal
# Summary of the method: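 iPSC-CMs, donor 1434; 4 conc (0.2–100 uM), 0.5% v/v DMSO, 90 min, 37C/5% CO2; Ca2+ flux fluorescence → peak.freq.avg; peak.freq.avg = 0 dropped; bidirectional fit vs DMSO; EC05 POD.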
smiles,measurement,setting,value
CC[N+](CC)(CC(=O)Nc1c(C)cccc1C)Cc1ccccc1,AC50,[1],0.132 µM (active)
same,AC50,[2],3.7 µM (active)
same,AC50,[3],0.419 µM (active)
same,AC50,[4],16.6 µM (active)
same,outcome,[5],inactive
same,AC50,[6],18.7 µM (active)
same,AC50,[7],3.49 µM (active)
same,AC50,[8],7.02 µM (active)
same,outcome,[9],inactive
same,AC50,[10],12.7 µM (active)
same,outcome,[11],inactive
C[N+](C)(C)CC(=O)[O-],outcome,[12],inactive
CCCCCC[C@@H](O)C/C=C\CCCCCCCC(=O)O,outcome,[13],inactive
same,AC50,[14],36.8 µM (active)
same,AC50,[15],74.3 µM (active)
same,outcome,[16],inactive
same,outcome,[17],inactive
same,outcome,[18],inactive
same,outcome,SRD5A2 (gene 6716),inactive
Nc1nc(N)c2nc(-c3ccccc3)c(N)nc2n1,outcome,[19],inactive
